# Results as given in ChEMBL document CHEMBL1157539, “Thousands of chemical starting points for antimalarial lead identification” (Nature, 2010).
# Tests used:
# Type in all cases: functional
# [1] = test system: Plasmodium falciparum; assay: GSK_TCMDC: Inhibition of Plasmodium falciparum 3D7 in whole red blood cells, using parasite LDH activity as an index of growth. Test compounds present at 2uM
# [2] = test system: Plasmodium falciparum; assay: GSK_TCMDC: Inhibition of Plasmodium falciparum Dd2 in whole red blood cells, using parasite LDH activity as an index of growth. Test compounds present at 2uM
# [3] = test system: HepG2; assay: GSK_TCMDC: Percent inhibition of human HepG2 cell line. Test compounds present at 10uM.
SMILES,Inhibition [1],Inhibition [2],Inhibition [3]
CCc1cccc2c(C#N)cn(CC(=O)NCCc3ccccc3)c12,95%,64%,1%
OCC(c1ccccc1)n1c(COc2ccc(Cl)cc2)nc2c(OCCCN3CCCCC3)cccc21 (stereo unspecified),90%,68%,6%
O=C(/C=C/c1ccc(Cl)c(Cl)c1)NCCCCCCN1CCCN(C(=O)Nc2ccc(C(F)(F)F)cc2)CC1,100%,25%,47%
Cc1cc(CNCCCCCCCNCc2cccc([N+](=O)[O-])c2)ccc1O,100%,0%,6%
CC(C)(C)c1ccc(NC(=O)c2cccc(CN3CCN(Cc4cccc(O)c4)CC3)c2)cc1.O=C(O)C(F)(F)F,92%,3%,28%
CC1(C)N=C(N)N=C(N)N1c1cc(Cl)c(Cl)cc1Cl.Cl,95%,0%,11%
CCc1ccc(S(=O)(=O)Nc2ccc(CCN3CCC(N4CCCCC4)CC3)cc2)cc1,100%,13%,35%
O=C(Nc1ccccc1Cc1ccccc1)c1ccccc1[N+](=O)[O-],98%,59%,0%
Cc1nnsc1C(=O)Nc1ccc(-c2cccc(-c3nc4cc(C(F)(F)F)ccc4[nH]3)c2)cc1,97%,36%,69%
Br.Oc1cccc2c1CC(NCc1ccccc1)CC2 (stereo unspecified),90%,24%,4%
COc1ccc2nccc(N3CCC(CCNCc4cc5c(cn4)OCCO5)CC3)c2n1.Cl,100%,100%,18%
Cc1sc2ccc(Cl)cc2c1S(=O)(=O)Nc1ccc2nccc(N3CC(C)NC(C)C3)c2c1.Cl (stereo unspecified),100%,100%,17%
S=C(NN=Cc1ccccn1)NC1CC2C=CC1C2 (stereo unspecified),99%,96%,51%
CC(=O)Nc1ccc(S(=O)(=O)N(Cc2cccc(Oc3ccccc3)c2)C2CCN(C/C=C(\C)CCC=C(C)C)CC2)cc1,100%,99%,22%
Cc1cc(SC(C)(C)C)cc2c(Cl)c(C(N)=O)cnc12,98%,98%,83%
CN(CCO)Cc1cccc(-c2ccc(NC(=O)c3cccc(C#N)c3)cc2)c1.O=C(O)C(F)(F)F,97%,57%,23%
O=C(O)C(F)(F)F.OCC1CCN(Cc2ccc(-c3ccc(-c4nc5cc(C(F)(F)F)ccc5[nH]4)cc3)cc2)CC1,100%,91%,17%
CCc1cc2c3c(N)nc(N)nc3ccc2n1CC,93%,0%,62%
Cc1nn(-c2ccccc2)nc1C(=O)N(Cc1ccc(-c2ccc(CNCCc3ccc(S(C)(=O)=O)cc3)cn2)cc1)C(C)CN(C)C.O=C(O)C(F)(F)F (stereo unspecified),100%,87%,25%
COc1cccc(CNC[C@@H](O)[C@H](Cc2ccccc2)NC(=O)c2cc(C3CCCC3)cc(N3CCCCS3(=O)=O)c2)c1.Cl,96%,83%,7%
O=S(=O)(Nc1ccc(CCN2CCC(N3CCCCC3)CC2)cc1)c1ccc2ccccc2c1,100%,80%,44%

SMILES,Inhibition [1],Inhibition [2],Inhibition [3]
CCCNCc1ccc(-c2ccc(CN(CCOC)C(=O)c3cscn3)cc2)nc1.O=C(O)C(F)(F)F,99%,16%,13%
CCOc1cc(C(=O)Nc2ccc3nc(N4CCCCC4)cc(C)c3c2)cc(OCC)c1OCC,100%,2%,26%
COC(=O)c1cccc(CNCc2ccc(-c3ccc(-c4nc5cccc(C)c5[nH]4)s3)cc2)c1.O=C(O)C(F)(F)F,100%,64%,3%
COc1ccc(Nc2nccc(N3CCC(NC(=O)C(C)c4ccc(Cl)cc4)C3)n2)cc1 (stereo unspecified),85%,97%,35%
O=C(Cn1c(CCc2cccc(F)c2F)cc(=O)c2cccnc21)N(CCn1ccnc1)Cc1ccc(-c2ccc(C(F)(F)F)cc2)cc1,99%,62%,39%
CCN1CCN(CCCNc2ccnc3cc(Cl)ccc23)CC1.Cl,100%,77%,7%
Cc1cc(=NN=Cc2ccccc2F)c2cccc(C)c2[nH]1,100%,14%,7%
CCc1nc(N)nc(N)c1-c1ccc(C(C)(C)C)cc1,94%,0%,27%
O=C(Nc1ccc(OC2CCN(Cc3ccccc3)CC2)c(Cl)c1)c1ccco1.O=C(O)C(F)(F)F,96%,96%,8%
CN(Cc1cccc(C#N)c1)C1CCN(c2cc(NC(=O)c3ccc(F)cc3)ccn2)CC1.O=C(O)C(F)(F)F,97%,23%,4%
Cc1nc(C)c(-c2ccc(C(=O)c3ccccc3)cc2)c(O)c1Br,95%,96%,0%
O=C(CNC1CCCCC1)Nc1cccc(C(=O)Nc2cccc(C(F)(F)F)c2)c1.O=C(O)C(=O)O,93%,80%,17%
COc1cc(Nc2ncc3c(C)nc(-c4cc5ccccc5[nH]4)n3n2)cc(OC)c1OC,91%,65%,19%
O=C(C=CC(=O)N1CCCCC1)NCc1ccccc1,100%,0%,6%
COCc1cccc(-c2cc(-c3ccc(S(C)(=O)=O)cc3)cnc2N)c1,98%,88%,10%
N=C(N)c1ccc(NC(=O)c2cc(Sc3ccc(O)c(C(=O)Nc4ccc(C(=N)N)cc4)c3)ccc2O)cc1,93%,87%,11%
Cl.N#Cc1ccc2c(c1)CCN(CCC1CCC(NC(=O)/C=C/c3ccc4[nH]ccc4c3)CC1)CC2 (stereo unspecified),93%,27%,2%
CCCCCCN1CCC(NCc2ccc(CN(C)C)cc2)CC1.O=C(O)C(F)(F)F,92%,26%,18%
Cc1nc2c(c(O)c1Cl)-c1ccc(Oc3cccc(C(F)(F)F)c3)cc1C2=O,98%,97%,25%
CCc1c(CCNCCCCCCNCCc2ccc3c(c2C)OCO3)ccc2c1OCO2.Cl,100%,7%,59%
CN(C)CCCOc1cccc(NC(=O)Nc2ccc(-c3ccccc3)cc2)c1.O=C(O)C(F)(F)F,91%,14%,9%

SMILES,Inhibition [1],Inhibition [2],Inhibition [3]
CC1(C)N=C(N)N=C(N)N1c1ccc(Oc2ccccc2)cc1.Cl,98%,3%,13%
O=C(O)C(F)(F)F.O=[N+]([O-])c1ccc(Oc2ccccc2CNCC2CCN(CC3CCCCC3)CC2)cc1,89%,28%,40%
CCCc1ccc(S(=O)(=O)Nc2ccc3c(c2)CCC3)cc1,96%,0%,8%
Cc1cccc(C(=O)Nc2ccnc(N(C)CCCN(C)Cc3cccc(O)c3)c2)c1.O=C(O)C(F)(F)F,94%,71%,27%
CS(=O)(=O)NCCCNCc1ccc(-c2ccc(-c3nc4cc(C(F)(F)F)ccc4[nH]3)s2)cc1.O=C(O)C(F)(F)F,99%,73%,21%
O=C(Nc1cccc(-c2ccc(-c3nc4cc(F)ccc4[nH]3)cc2)c1)c1ccncc1,100%,96%,52%
CCC1(CC)CN(c2ccccc2)c2ccc(O)cc2S(=O)(=O)C1CC(C)C (stereo unspecified),96%,89%,0%
CN1CCN(CCCN(Cc2csc(-c3ccc(CNCc4ccccc4)cc3)n2)S(=O)(=O)c2ccccc2)CC1.O=C(O)C(F)(F)F,99%,78%,17%
COc1ccc(CNC(=O)C2Cc3ccccc3CN2Cc2ccc3ccccc3c2)cc1 (stereo unspecified),96%,84%,15%
N#Cc1ccc(-c2ccc(C(=O)NC3CCN(CCN4CCc5c(cccc5C(F)(F)F)C4)CC3)cc2)cc1,98%,51%,40%
CC(=O)Nc1ccc(CN(Cc2cccc(OC(C)(C)C)c2)Cc2ccc3c(c2)OCCO3)cc1,95%,96%,0%
CN(C)Cc1ccc(-c2cccc(Nc3nccc(NCC(O)c4ccccc4)n3)c2)cc1 (stereo unspecified),100%,100%,74%
Cc1ccc(C)c(NC(=O)CC2C(=O)N(c3ccccc3)C(=S)N2Cc2ccco2)c1 (stereo unspecified),100%,99%,9%
CC(=O)Nc1ccccc1OCc1cc2cc(C(=O)N3CCC(N4C(=O)OCc5ccccc54)CC3)ccc2o1,99%,98%,34%
O=C(N[C@@H](Cc1ccccc1)C(=O)NCc1cccc(C(F)(F)F)c1)c1ccc(O)c(-c2ccc(Cl)c(Cl)c2)c1,96%,97%,0%
O=C(Cc1cccc(Cl)c1)Nc1cccc(-c2c[nH]c3nc(Nc4cccc(O)c4)ncc23)c1.O=C(O)C(F)(F)F,100%,74%,23%
COc1ccc(-c2ncnc(C(F)(F)F)c2-c2ccc(Cl)cc2)c(O)c1,100%,22%,1%
CC(C)COc1ccc(Cl)cc1Cc1ccc(-c2nc3cc(F)c(F)cc3[nH]2)o1,95%,96%,27%
CN(C)CCOc1cc(NC(=O)Nc2ccc(-c3ccccc3)cc2Cl)ccc1I,100%,93%,25%
Cl.c1ccc(Oc2ccc(Nc3ccnc4c(-c5ccccn5)cccc34)cc2)cc1,100%,58%,31%
